# According to PubChem BioAssay AID686979 (National Center for Advancing Translational Sciences (NCATS), 2013):
# Hit rate of the full screen: of about 420,000 compounds, about 50,000 (12%) were called active. Another 26% or so got no clear call; they are omitted. This is one part of a sample in which actives are shown more often than they occur. Unmarked numbers belong to inactive results. The call rests on the fitted dose curve; in most records, active means well fitted inhibition curve with a large enough effect; inconclusive means small, poorly fitted or top-dose-only effect; inactive means flat fitted curve, though single readings scatter.
# Test: qHTS for Inhibitors of human tyrosyl-DNA phosphodiesterase 1 (TDP1): qHTS in cells in presence of CPT; further: nearly all actives have a fitted effect of over 55% in size
# Conditions: chicken DT40 Tdp1-/-;hTDP1 cells + 20 nM CPT, ATP luminescence, 48 h; series mostly up to 46.2 µM; activity change, negative = growth inhibition: at the top concentration
# In short: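 Chicken DT40 Tdp1-/- cells stably complemented with human TDP1 were seeded at 400 cells/well in medium containing 20 nM camptothecin, exposed to pin-transferred compounds, and grown at 37 °C for at least 48 hr. Viability was read as ATP luminescence.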
# On the % scale 0 is the no-effect control and ±100 the full control effect; potency means the concentration at half of the fitted maximal effect.
SMILES,"activity change, negative = growth inhibition",Potency
CCOc1c(CNCc2ccc(C(=O)O)cc2)cccc1OC,12.2%,–
CC(=O)NC(=S)Nc1ccc(NC(=S)NC(=O)c2ccc([N+](=O)[O-])cc2)cc1,18.6%,–
O=C(NCc1cccs1)C(=O)NCC1OCCCN1S(=O)(=O)c1ccc(F)cc1 (stereo not drawn),-20.4%,–
COc1ccc2oc(=O)cc(CN3CCOCC3)c2c1,-16.2%,–
CCc1nnc(NS(=O)(=O)c2ccc(NS(=O)(=O)c3ccccc3)cc2)s1,-14.8%,–
CC(C)c1ccc(NC(=O)c2ccc3c(O)c(S(=O)(=O)c4ccccc4)c(=O)[nH]c3c2)cc1,7.95%,–
COc1ccc(C(=O)O)cc1S(=O)(=O)NCc1cccnc1,-2.76%,–
CCC(=O)Nc1ccc(Nc2nc(Cl)nc(Nc3ccc(NC(=O)CC)cc3)n2)cc1,-9.94%,–
Cc1ccc(CNC(=O)C(=O)c2cn(CC(=O)N3CCCC3)c3ccccc23)cc1,-29.5%,–
Nn1c(Cc2cccc3ccccc23)nnc1SCC(=O)N1CC(=O)Nc2ccccc21,-6.43%,–
O=C1c2ccccc2C(=O)C1C(=O)C1CC1,-101%,–
CN(C(=O)COc1nnc(-c2cccs2)c(-c2cccs2)n1)c1ccccc1,–,23.1 µM (active)
Cc1nn(C(C)(C)C)c(OC(=O)CC(C)C)c1S(=O)(=O)c1ccccc1,-23.6%,–
COc1ccc(NC(=O)C(Br)C(C)C)cc1 (stereo not drawn),1.83%,–
COc1ccnc(Oc2ccccc2)c1-c1ncn[nH]1,1.93%,–
Cc1c(C(=O)NC(=S)NCc2cccnc2)oc2ccccc12,-16.7%,–
COc1ccccc1OCCn1c(SCC(N)=O)nc2ccccc21,-2.22%,–
Cc1oc2cc3oc(=O)ccc3cc2c1C,-2.18%,–
COC(=O)c1ccccc1NC(=O)CSc1ccccn1,2.84%,–
COc1ccccc1N1CCN(c2ncnc3onc(-c4cccc(Cl)c4)c23)CC1,7.45%,–
Cc1csc(NC(=S)Nc2cccc(Cl)c2)n1,–,1.64 µM (active)
COCCn1c(CN2CCC(Cc3ccccc3)CC2)nc2c1c(=O)n(C)c(=O)n2C,–,8.2 µM (active)
CC(=O)N(O)CCCCCNC(=O)CCC(=O)N(O)CCCCCNC(=O)CCC(=O)N(O)CCCCCNC(=O)CCC(=O)O,18.6%,–
S=C(Nc1cccc(Cl)c1)Nc1ccc2c(c1)OCCO2,-30.1%,–
COc1ccc(O)c(C(=O)c2cnc3c(c2)c(-c2ccc(F)cc2)c(C#N)c(=O)n3C)c1,-34.5%,–

SMILES,"activity change, negative = growth inhibition",Potency
Cc1cccc(Nc2cc(C)nc(-n3nc(C)cc3C)n2)c1,–,3.26 µM (active)
COc1ccc(-n2nc3c(c2NC(=O)c2ccc(N4C(=O)CCC4=O)cc2)CSC3)cc1,25.1%,–
CCOc1ccc(CCNC(=O)CN2C(=O)NC3(CCc4ccccc43)C2=O)cc1OCC (stereo not drawn),-17.4%,–
O=c1oc2cc(O)ccc2cc1-c1ccc(F)cc1,–,20.6 µM (active)
Cc1ccc(NC(=O)CN2CCCCC2)c2c1CC(C)(C)O2,-23.3%,–
Cc1[nH]nc(SCC(=O)NCC(C)C)c1[N+](=O)[O-],2.73%,–
O=C(C1CC(=O)N(C2CCCCC2)C1)N1CCN(c2ccccc2)CC1 (stereo not drawn),-10.9%,–
Cc1cccc(CC2(O)C(=O)Nc3ccccc32)n1 (stereo not drawn),-19.8%,–
CN1CCN(S(=O)(=O)c2cccc(C(=O)O)c2)CC1,2.72%,–
O=C(/C=C/c1cccc([N+](=O)[O-])c1)NCCSCc1ccco1,-16.6%,–
CC(C)[C@@H]1NC(=O)c2cc([N+](=O)[O-])cc(I)c2NCCC[C@@H](C(=O)NC(CC(=O)O)C(N)=O)NC(=O)[C@H](CO)NC1=O (stereo partly drawn),-22.2%,–
Cc1ccc(Cn2c(CCCNC(=O)C3CCCCC3)nc3ccccc32)cc1,–,16.4 µM (active)
Cc1cc([N+](=O)[O-])nn1Cc1ccc(F)cc1,0.664%,–
CCOc1cc2ccccc2cc1C(=O)Nc1ccccn1,0.36%,–
COc1ccc(-c2oc3ncnc(NCCCO)c3c2-c2ccc(OC)cc2)cc1,–,20.6 µM (active)
CNC(=O)C[C@H]1C(=O)N(Cc2ccccc2)C[C@@H]1CSC,-20.4%,–
CSc1ncc(C(=O)NCCCc2ccccc2)c(C)n1,-28.1%,–
Cc1ccc(-n2nc(CO)c(C(=O)NCCc3ccccc3)n2)cc1,8.8%,–
Cc1ccc(NC(=O)c2ccccn2)cc1S(=O)(=O)N1CCOCC1,-21.4%,–
COc1ccc(OC)c(NC(=O)C2CCCN2S(=O)(=O)c2cccc3nsnc23)c1 (stereo not drawn),-22.3%,–
CC(Sc1nncn1C)C(=O)NCCC1=CCCCC1 (stereo not drawn),-1.08%,–
CCCC1CCC(=NNC(=S)NCCc2ccccc2)CC1 (stereo not drawn),–,16.4 µM (active)
COc1cc(CN(C(=O)c2ccccc2Br)c2ccccn2)cc(OC)c1OC,–,18.4 µM (active)
COc1ccc(-c2cc(NC(C)=O)c3ncc(-c4cc(OC)c(OC)c(OC)c4)n3c2)cn1,–,2.59 µM (active)
O=C(c1cc(-c2ccc(O)cc2)on1)N1CCCc2ccccc21,-19.2%,–

SMILES,"activity change, negative = growth inhibition",Potency
O=C(CCn1c(=O)c2ccccc2n(Cc2ccc(Cl)cc2)c1=O)NCc1ccc2c(c1)OCO2,-29.2%,–
COc1cc(NC(=O)c2ccccc2)c(OC)cc1NC(=O)Cc1ccccc1,-29.7%,–
COc1ccc(S(=O)(=O)N2CCN(C)CC2)c(C)c1,3.87%,–
CCOc1cccc(NC(=O)c2ccc(F)c(S(=O)(=O)N(CC)c3cccc(C)c3)c2)c1,–,18.4 µM (active)
CC(=O)Nc1cccc(C(=O)Nc2nc(C)cs2)c1,-28.2%,–
COc1cc(OC)c(/C=C/c2ccnc3ccccc23)c(OC)c1,–,10 µM (active)
COC(=O)[C@@H]1CCCN1C(=O)c1cc(COc2cccc3cccnc23)on1,-13.8%,–
O=C(CC1SC(N2CCOCC2)=NC1=O)Nc1ccccc1F (stereo not drawn),5.5%,–
CCCCNCCS(=O)(=O)NCc1ccccc1,-3.55%,–
CCC(=O)N1CCCC1(C)C(=O)Nc1ccc2c(c1)CCN2C(C)=O (stereo not drawn),2.65%,–
CSc1nccc(NC(=O)c2ccc(C(C)(C)C)cc2)n1,–,9.2 µM (active)
COc1cc(C=NNC(=O)c2cccnc2)ccc1OC(=O)c1ccccc1F,7.47%,–
O=S1(=O)CCN(Cc2ccccc2)CC1,-3.67%,–
CCCSc1nsc(N)n1,-14.7%,–
O=[N+]([O-])c1ccccc1SNc1ccccn1,–,20.6 µM (active)
Cc1ccccc1CN1CCNC(=O)C1CC(=O)NCCC1=CCCCC1 (stereo not drawn),13%,–
CC1(C)CC(N2CCN(C(c3ccccc3)c3ccccc3)CC2)=CC(=[N+]2CCCCC2)C1,–,0.164 µM (active)
O=C(OCc1cc(Cl)ccc1OC(F)F)c1cccnc1,6.56%,–
O=C(COC(=O)Cn1[nH]c(=O)c2ccccc2c1=O)Nc1ncc(Cl)cc1Cl,-1.54%,–
CS(=O)(=O)N1CCN(C(=O)Cc2ccccc2)CC1,-4.66%,–
O=C(c1cccs1)N1CCN(Cc2ccc3c(c2)OCO3)CC1,-18.3%,–
CCOC(=O)c1c(S(=O)(=O)NCC(=O)Nc2ccc(Cl)c(C(F)(F)F)c2)c(C)n(C)c1C,–,18.4 µM (active)
CCN(c1ccccc1)S(=O)(=O)c1ccc(NC(=O)C(C)(C)C)cc1,-28.5%,–
O=C(Nc1ccc([N+](=O)[O-])cc1)C1(c2ccccc2)CCOCC1,-26.7%,–
CN1CCN(c2ccc(NC(=O)c3ccccc3)cc2)CC1,0.495%,–

SMILES,"activity change, negative = growth inhibition",Potency
CCCOc1ccc(C(=O)NCCc2ccccc2)cc1,-25.3%,–
CCCCOP(=O)(c1ccc(N(C)C)cc1)C(O)c1cc(OC)ccc1OC (stereo not drawn),–,inactive
Cc1ccc(S(=O)(=O)N2CCN(C)CC2)cc1,18.1%,–
COc1ccc(/C(C)=N/N2CCOCC2)c(O)c1,2.69%,–
Cc1ccc(C2(C)NC(=O)N(CC(=O)N3CC(=O)Nc4ccccc43)C2=O)cc1 (stereo not drawn),-18.6%,–
Cc1ccc(CC2C(=O)N(c3ccc(F)cc3)C(=O)C2C)cc1 (stereo not drawn),11.8%,–
COc1cc(NS(=O)(=O)c2ccc(N=Cc3c(C)[nH]n(-c4ccccc4)c3=O)cc2)nc(OC)n1,-16.6%,–
CC(NC(=O)COc1cccnc1[N+](=O)[O-])c1ccc(Cl)cc1Cl (stereo not drawn),-21.6%,–
COc1ccc(CNC(=O)CN2C(=O)NC3(CCCc4sccc43)C2=O)cc1 (stereo not drawn),6.22%,–
N#Cc1ccc[n+](CC(=O)c2ccc(O)c(O)c2)c1,-3.73%,–
C[C@@H](C(=O)Nc1ccc2ccccc2c1)[C@@H]1C[C@@]1(C)[C@@H](NC(=O)c1cccnc1)c1ccccc1,-18.3%,–
CCCCN(C)CCCNC(=O)c1cc(-c2cccs2)nc2ccccc12,–,29.1 µM (active)
Nc1ccn(CC(=O)N2CCN(c3ccccn3)CC2)c(=O)n1,9.16%,–
O=C(COC(=O)CSc1ccccc1)Nc1ccc(F)cc1F,-4.02%,–
O=C(COc1ccc([N+](=O)[O-])cc1)Nc1ccc(N2CCCC2)cc1,-21.3%,–
CCOc1ccc(CNC(=O)c2cc(-c3ccc(Cl)s3)nc3ccccc23)cc1,–,20.6 µM (active)
CC(=O)c1c(C)[nH]c(C(=O)OCC(=O)Nc2cc(S(=O)(=O)N3CCCCC3)ccc2C)c1C,0.51%,–
O=C(C1CCCO1)N1CCN(C(=O)C23CC4CC(CC(C4)C2)C3)CC1 (stereo not drawn),-21.8%,–
Cc1ccc2nc(N(CCN(C)C)C(=O)C3=COCCO3)sc2c1,-3.83%,–
CCCc1ccc(OCc2ccc(C(=O)N/N=C/c3cccc([N+](=O)[O-])c3)o2)c(OC)c1,–,8.2 µM (active)
COc1ccccc1C(=O)NCCC(=O)NN1C(=O)NC2(CCCCC2)C1=O,0.64%,–
CC(=O)c1sc(N2C(=O)c3oc4ccccc4c(=O)c3C2c2ccc(C)cc2)nc1C (stereo not drawn),7.1%,–
CC(C)CN1CCNC(=O)C1CC(=O)N(C)CC1CCOCC1 (stereo not drawn),-7.75%,–
